This is an account of results in PubChem BioAssay AID623891 (Vanderbilt Specialized Chemistry Center, 2012).

The structures appear in SMILES notation. Activity calls are given as the source filed them.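 The calls were made as follows: active = fold shift of 2 or more as potentiator, or 0.5 or less as blocker, so actives lie on both sides; inactive = fold shift between 0.5 and 2.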

The target in the assay is Metabotropic glutamate receptor 6 (Homo sapiens) (UniProt O15303). As to the kind of experiment: mGlu6 glutamate response modulation check – cell-based, human, thallium flux, selectivity assay for mGlu4 lead optimization, profiling panel (AID 623891). Conditions: mGlu6 cells, glutamate CRC fold shift, at 10 µM.
Metabotropic glutamate receptor 6 (Homo sapiens), sequence (O15303 whole entry, looked up): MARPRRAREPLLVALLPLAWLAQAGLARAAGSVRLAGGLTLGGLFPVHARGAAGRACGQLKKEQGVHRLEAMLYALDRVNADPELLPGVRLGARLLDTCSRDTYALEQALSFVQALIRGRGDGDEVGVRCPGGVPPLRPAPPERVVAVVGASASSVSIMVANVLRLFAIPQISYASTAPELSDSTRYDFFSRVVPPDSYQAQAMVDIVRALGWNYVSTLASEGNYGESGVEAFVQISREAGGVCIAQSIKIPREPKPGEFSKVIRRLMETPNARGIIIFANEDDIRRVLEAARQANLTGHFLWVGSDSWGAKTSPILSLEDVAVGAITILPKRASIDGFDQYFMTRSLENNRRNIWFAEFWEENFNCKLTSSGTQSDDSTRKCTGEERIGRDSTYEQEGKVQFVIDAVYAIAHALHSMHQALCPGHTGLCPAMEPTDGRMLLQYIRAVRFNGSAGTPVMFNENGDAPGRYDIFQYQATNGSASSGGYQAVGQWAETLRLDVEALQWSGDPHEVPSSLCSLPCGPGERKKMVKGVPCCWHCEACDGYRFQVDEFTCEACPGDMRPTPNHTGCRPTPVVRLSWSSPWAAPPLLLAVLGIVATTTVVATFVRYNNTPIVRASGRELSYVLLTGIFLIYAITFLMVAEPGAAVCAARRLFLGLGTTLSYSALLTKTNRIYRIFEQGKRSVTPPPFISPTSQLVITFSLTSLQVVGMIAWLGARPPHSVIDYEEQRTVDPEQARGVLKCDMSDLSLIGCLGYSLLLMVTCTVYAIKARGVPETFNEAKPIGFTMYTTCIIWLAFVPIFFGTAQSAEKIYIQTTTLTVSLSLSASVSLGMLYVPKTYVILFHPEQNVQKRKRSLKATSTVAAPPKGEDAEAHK

Consider `O=C(Nc1cccc(Cl)c1)c1ccccn1`, for which the fold shift is 4.27 (active).
